Measured values taken from ChEMBL document CHEMBL3988442, “University of Dundee, Small-Polar-MMV Screening Library” (2021).
The whole screen tested about 69,000 compounds, of which about 950 (1.4%) showed an effect of 50% or more. The sample as a whole holds a higher share of strong results than the screen did.

test system: Mycobacterium tuberculosis; assay: Cornell M. t heat shock assay; format: functional, organism-based; design: dose or concentration left out as unconfirmed; note: in the data most compounds retested in dose-response had high values

Row | SMILES | Percent Effect
1 | COCC1N(C(=O)N2CCOCC2)[C@H]2CC[C@]1(O)CC2 (stereo not given in full) | -3.821%
2 | COCCN1CCOCC2(C1)CN(C(=O)c1conc1C)CCO2.O=C(O)C(F)(F)F (stereo not given) | 15.5%
3 | Cc1ncc(CN(Cc2ccccn2)Cc2ccccc2Cl)n1C.O=C(O)CC(O)(CC(=O)O)C(=O)O | 34.76%
4 | C[C@]1(O)CN(Cc2ncccc2F)CC[C@@H]1Oc1cccc(F)c1 | 32.25%
5 | COCC1c2c(cnn2C)CCN1Cc1ccc(C)cc1.O=C(O)C(F)(F)F.O=C(O)C(F)(F)F (stereo not given) | -35.12%
6 | CS(=O)(=O)NC[C@]12COC[C@H]1CN(Cc1ccc3c(c1)OCO3)C2.O=C(O)C(F)(F)F | 3.977%
7 | COc1cccc(CNC2CCc3ccc(C)cc32)n1 (stereo not given) | 6.41%
8 | CNC(=O)C1CNCCN1C(=O)c1ccc(C(F)(F)F)nc1C.Cl (stereo not given) | 13.87%
9 | O=C(O)C(F)(F)F.c1ncn(Cc2cnc3n2CCN(Cc2ccsc2)CC3)n1 | -8.028%
10 | O=C(O)c1ccc2c(CN3CCOCC3)c[nH]c2c1 | -11.23%
11 | CSCCC1c2nc[nH]c2CCN1Cc1cc(Cl)ccc1O (stereo not given) | 106.2%
12 | CSc1ncccc1C(=O)Nc1ccc(Cn2ccccc2=O)cc1 | 5.912%
13 | Cc1nc(CN(C)C2CCN(Cc3nc4ccccc4s3)C2)no1 (stereo not given) | -21.16%
14 | C=Cc1ccc(CN2CCCC3(CNC(=O)c4ccccc4O3)C2)cc1 (stereo not given) | -6.668%
15 | COCCN1CCC2(C1)c1ccccc1S(=O)(=O)N2C.O=C(O)C(F)(F)F (stereo not given) | 24.71%
16 | COCCN1CCC2(CC1)CN(C(=O)N(C)C)c1ccc(C)cc12.O=C(O)C(F)(F)F | -10.15%
17 | Cc1cc2c(c(-c3c[nH]c(C)n3)c1)OC(CN)C2 (stereo not given) | 1.503%
18 | CCN(CC)C(=O)c1ccc(-c2ccsc2)nc1C | 85.72%
19 | COc1ccc(C)cc1CNC(=O)C1=NN(c2ccccc2)C(=O)CN1 | 30.82%
20 | CCc1nccn1-c1cccc(C2CCCN2)n1.Cl.Cl (stereo not given) | 8.16%
21 | Cc1nnc(N2CC[C@H]3O[C@H](C(=O)NCc4ccccn4)CC[C@H]32)s1.O=C(O)C(F)(F)F.O=C(O)C(F)(F)F | -4.989%
22 | Cc1cc(N(C)Cc2noc(C)n2)n2nc(C)c(C)c2n1 | 0.3178%
23 | COCC(C)N1CCc2onc(-c3ccc(C(F)(F)F)cc3)c2C1 (stereo not given) | 16.68%

Row | SMILES | Percent Effect
24 | CN(C)C(=O)c1cn[nH]c1C1CCCN1Cc1nccn1C.O=CO (stereo not given) | -23.16%
25 | Cn1c(CCC(=O)N2CCCC3(CC2)CNC(=O)O3)nc2cccnc21 (stereo not given) | -15.92%
26 | Cc1nc(CN2CCOCC3(CCN(c4ccccn4)C3)C2)cs1.O=C(O)C(F)(F)F.O=C(O)C(F)(F)F (stereo not given) | -41.64%
27 | O=C(CCc1ccco1)Nc1cccc(S(=O)(=O)C(F)F)c1 | 70%
28 | CC1CCCN(c2ncc(-c3ccccc3F)c(-c3nccn3C)n2)C1 (stereo not given) | 84.22%
29 | CC(Cn1cccn1)NCc1ccc(Cl)s1 (stereo not given) | -2.882%
30 | Cc1csc(N(C)C(=O)C(c2c(F)cccc2Cl)N(C)C)n1 (stereo not given) | 16.08%
31 | Cc1cccnc1CN1CCOC(Cc2cccc3ccccc23)C1 (stereo not given) | 106.2%
32 | Cc1ccc(NC(=O)NC(C)Cn2cccn2)cc1 (stereo not given) | 0.5452%
33 | CCc1cnc(N2CCC3(CC(=O)N(Cc4csc(C)n4)C3)C2)nc1.O=C(O)C(F)(F)F (stereo not given) | 1.546%
34 | CN(CCCc1cc(-c2ccc(F)cc2)n(C)n1)CC(N)=O | 51.67%
35 | O=C(O)C(F)(F)F.O=C(O)C(F)(F)F.c1cc(CN2CCO[C@H]3[C@H](OCC4CCCC4)CC[C@@H]32)ccn1 | 3.983%
36 | CC(=O)Nc1ccc(OCc2noc(C(=O)N3CCCCCC3)n2)cc1 | 51.07%
37 | COCCn1cc2c(n1)C(CNC(=O)c1cc(C)[nH]c1C)OCC2 (stereo not given) | 38.13%
38 | O=C(O)C(=O)O.c1cc(CN2CCC(c3ccc4c(c3)OCO4)CC2)ccn1 | -9.586%
39 | COCCO[C@H]1CCN(Cc2cccnc2)[C@H]1Cc1cccnc1.O=C(O)C(F)(F)F.O=C(O)C(F)(F)F.O=C(O)C(F)(F)F | -30.96%
40 | CCN(Cc1nc(COC)no1)C(=O)CCn1c(C)cc2ccccc21 | 35.71%
41 | Cc1nccn1Cc1cccc(CNC(=O)c2ccn(C)c(=O)c2)c1 | -21.74%
42 | COc1ccc(CN(C(=O)C2CCCS2)c2ccncc2)cc1 (stereo not given) | 99.59%
43 | Cn1cc(-c2ncc3c(c2C(=O)O)CCN(Cc2ccccn2)C3)cn1.O=C(O)C(F)(F)F.O=C(O)C(F)(F)F | 44.96%
44 | Cc1c(C(=O)NC2=NCCS2)cnn1-c1ccc(Br)cc1 | 23.54%
45 | CO[C@H]1CN(C(=O)c2ccccn2)[C@@H]2CCCO[C@H]12.O=C(O)C(F)(F)F | 0.07759%
